Results on 14 molecules are retold here after PubChem BioAssay (NCATS).

Experiment [1] is described as follows: qHTS to identify inhibitors of the type 1 interferon - major histocompatibility complex class I in skeletal muscle: primary screen against the NCATS Mechanism Interrogation Plate v5.0 (MIPE) Libary (AID 1347411). Also: nearly all actives have a fitted effect of over 65% in size. Also: potency is read from the fitted curve at half-maximal effect. A digest of the protocol: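 IFN-beta-driven (4 ng/ml) HLA-B-HiBit expression in CRISPR-tagged C25cl48 myoblasts; compounds 11-pt, 1:3, max 46 uM, 24 hr exposure; lytic NanoLuc complementation luminescence.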

Experiment [2] deals with Calcium and integrin-binding protein 1 (Homo sapiens) (UniProt Q99828). Briefly: Primary qHTS for Identification of Calcium Integrin Binding Protein 1 (CIB1) Competitor (AID 1508620). Also: top concentration of the series differs between compounds. A digest of the protocol: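 Fluorescence polarization competition: GST-tagged CIB1 (1 uM final) preincubated with compound 15 min at room temperature, then FITC-labelled alphaIIb peptide (100 nM final) added. After 15 min at room temperature, polarization read at Ex 480/Em 540.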
Calcium and integrin-binding protein 1 (Homo sapiens), sequence (Q99828 whole entry, looked up): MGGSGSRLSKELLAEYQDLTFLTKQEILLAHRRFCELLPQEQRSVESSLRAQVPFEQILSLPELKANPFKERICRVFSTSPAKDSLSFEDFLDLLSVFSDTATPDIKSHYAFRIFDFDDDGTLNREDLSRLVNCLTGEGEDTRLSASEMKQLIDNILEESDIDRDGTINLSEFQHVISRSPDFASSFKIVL

Experiment [3] is described as follows: Primary qHTS for small molecule stabilizers of the endoplasmic reticulum resident proteome: Secreted ER Calcium Modulated Protein (SERCaMP) assay (AID 1508630). An outline of the steps:
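The SH-SY5Y reporter protocol was run at 3 concentrations up to 38.3 uM (primary) or 11 concentrations (follow-up): 16 h compound, 100 nM thapsigargin for 4 h, then extracellular luciferase luminescence.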

Experiment [4] can be described thus: Primary qHTS for inhibitors of nuclear receptor binding SET domain protein 2 (NSD2) in an isogenic RCH-ACV NSD2 p.E1099K mutant (9B) (AID 1645876). Also: nearly all actives have a fitted effect of over 70% in size. Also: potency is read from the fitted curve at half-maximal effect.
A short description of experiment [5]: Primary qHTS for inhibitors of nuclear receptor binding SET domain protein 2 (NSD2) in an RCH-ACV wild type WT cells (2C) (AID 1645877). Also: nearly all actives have a fitted effect of over 70% in size. Also: potency is read from the fitted curve at half-maximal effect.
The target of experiment [6] is Cytochrome P450 2D6 (Homo sapiens) (UniProt P10635). The experiment in a line: Cytochrome P450 family 2 subfamily D member 6 (CYP2D6) small molecule antagonists: luciferase biochemical (cell-free) qHTS assay (AID 1645840; active = well fitted curve in the direction sought with a large enough effect in the repeat runs; an effect the other way counts as inactive or inconclusive; also: potency is read from the fitted curve at half-maximal effect; nearly all actives have a fitted effect of over 55% in size). A digest of the protocol:
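P450-Glo CYP2D6 system: proluciferin substrate converted by enzyme to luciferin, read by luminescence proportional to activity. Enzyme-substrate mix with compound 10 min at room temperature, then NADPH regeneration 1 h before detection reagent.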

The target of experiment [7] is Cytochrome P450 2C9 (Homo sapiens) (UniProt P11712). The experiment in a line: Cytochrome P450 family 2 subfamily C member 9 (CYP2C9) small molecule antagonists: luciferase biochemical (cell-free) qHTS assay (AID 1645842; active = well fitted curve in the direction sought with a large enough effect in the repeat runs; an effect the other way counts as inactive or inconclusive; also: potency is read from the fitted curve at half-maximal effect; nearly all actives have a fitted effect of over 55% in size). An outline of the steps:
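P450-Glo CYP2C9 system: proluciferin substrate with enzyme in mix containing 0.4% BSA, 10 min at room temperature, then NADPH regeneration solution added and incubated 1 h at 37C. Detection reagent stopped reaction; luminescence read after 20 min as RLU.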

Where “and” joins values, the source holds several entries; their conditions need not be identical. Identical values can stand only once. Inconclusive results are not listed. Calls of active or inactive are those of the source. Unless noted, calls follow the shape of the dose curve; as a rule, active = well fitted curve in the direction sought with a large enough effect; inconclusive = small, poorly fitted or top-dose-only effect, or another doubt; inactive = no such curve, though single readings can be large; an effect the other way counts as inactive or inconclusive.

Cytochrome P450 2C9 (Homo sapiens), sequence (P11712 whole entry, looked up): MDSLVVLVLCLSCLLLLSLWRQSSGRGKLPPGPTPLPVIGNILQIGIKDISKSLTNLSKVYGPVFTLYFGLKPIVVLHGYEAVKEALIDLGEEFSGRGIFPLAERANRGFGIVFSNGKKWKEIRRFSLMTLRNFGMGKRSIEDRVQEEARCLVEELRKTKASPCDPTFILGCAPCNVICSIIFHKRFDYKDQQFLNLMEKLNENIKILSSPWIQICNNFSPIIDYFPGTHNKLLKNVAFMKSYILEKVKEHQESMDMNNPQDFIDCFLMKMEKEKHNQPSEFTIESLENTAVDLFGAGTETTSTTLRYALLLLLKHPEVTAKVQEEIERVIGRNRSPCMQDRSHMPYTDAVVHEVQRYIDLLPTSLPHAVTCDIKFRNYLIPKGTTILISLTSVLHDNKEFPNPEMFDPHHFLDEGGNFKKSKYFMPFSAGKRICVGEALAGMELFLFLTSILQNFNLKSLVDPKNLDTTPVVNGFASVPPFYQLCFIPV
Cytochrome P450 2D6 (Homo sapiens), sequence (P10635 whole entry, looked up): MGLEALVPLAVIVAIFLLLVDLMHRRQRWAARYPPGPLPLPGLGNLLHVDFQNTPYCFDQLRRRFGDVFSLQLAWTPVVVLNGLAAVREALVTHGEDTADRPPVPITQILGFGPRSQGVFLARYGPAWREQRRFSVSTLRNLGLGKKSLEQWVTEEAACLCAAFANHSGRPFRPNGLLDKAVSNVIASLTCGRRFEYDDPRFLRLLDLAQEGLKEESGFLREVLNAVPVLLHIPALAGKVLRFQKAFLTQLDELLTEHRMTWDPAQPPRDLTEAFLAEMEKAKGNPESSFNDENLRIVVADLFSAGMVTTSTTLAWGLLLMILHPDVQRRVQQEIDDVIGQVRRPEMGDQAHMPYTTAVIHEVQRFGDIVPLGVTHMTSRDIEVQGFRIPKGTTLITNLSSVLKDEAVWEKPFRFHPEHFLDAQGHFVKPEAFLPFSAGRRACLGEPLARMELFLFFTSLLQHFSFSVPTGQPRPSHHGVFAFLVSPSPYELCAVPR

Regarding `COc1cc(O)c2c(c1)C1OC1C[C@H](O)[C@H](O)C(=O)C=CC[C@H](C)OC2=O` (stereo partly specified), the figures for the Potency in experiment [1], in experiment [4] and in experiment [5] were 13.1 µM (active), 3.72 µM (active) and 3.32 µM (active), respectively. In addition, the Potency result in experiment [2] was “inactive”. In experiment [3], the result was inactive.

For the molecule `Cc1ccc2nc(NCCN)c3ncc(C)n3c2c1`, the Potency in experiment [1] is 4.66 µM (active); in experiment [4], 9.2 µM (active) and 4.68 µM (active); in experiment [5] it was 9.2 µM (active) and 3.72 µM (active). Also, the Potency entry in experiment [2] is “inactive”. Further, in experiment [3], the result was inactive.

On to `COC(=O)[C@H](CCCN=C(N)N)NS(=O)(=O)c1ccc(C)cc1`, for which the Potency result in experiment [1], in experiment [2], in experiment [4] and in experiment [5] was “inactive” throughout.

On to `CC(C)c1cnn2c(NCc3ccccc3)cc(NCCCCCCN)nc12`, for which the Potency in experiment [1] was 26.2 µM (active); in experiment [4], 20.9 µM (active); in experiment [5], 20.9 µM (active). In experiment [2], the Potency result is “inactive”.

As to `CCCCCCCN(CC)CCCC(O)c1ccc(NS(C)(=O)=O)cc1` (stereo unspecified), the Potency result in experiment [1], in experiment [2], in experiment [4] and in experiment [5] was “inactive” each time. Besides, in experiment [3], the result was inactive.

In the case of `CC(C)[C@H](CO)Nc1nc(Nc2cccc(Cl)c2)c2ncn(C(C)C)c2n1`, the results for the Potency in experiment [1], in experiment [4] and in experiment [5] were 16.5 µM (active), 9.34 µM (active) and 9.34 µM (active), respectively. Besides, the Potency entry in experiment [2] is “inactive”. Besides, in experiment [3], the result was inactive.

For the molecule `O=S(=O)(O)CCSSCCS(=O)(=O)O`, the Potency result in experiment [1], in experiment [2], in experiment [4] and in experiment [5] was “inactive” each time.

For the molecule `COc1cc2c(cc1OC)[C@@H]1C(=O)c3ccc4c(c3O[C@@H]1CO2)C=CC(C)(C)O4`, the Potency entry in experiment [1] and in experiment [2] was “inactive” throughout. The outcome in experiment [3] was inactive. For the same molecule, the Potency was 16.4 µM (active) and 1.86 µM (active) in experiment [4]; 18.4 µM (active) and 5.9 µM (active) in experiment [5].

For the molecule `CCN(C(=O)c1c(O)c2c(Cl)cccc2n(C)c1=O)c1ccccc1`, the Potency entry in experiment [1], in experiment [2] and in experiment [5] was “inactive” in each case. Also, the result in experiment [3] was inactive.

Consider `CC1=C(C(=O)Nc2cc3cn[nH]c3cc2F)C(c2ccc(Cl)cc2F)N=C(c2ccnc(Cl)c2)N1` (stereo unspecified), for which the Potency result in experiment [1] and in experiment [2] was “inactive” throughout. Also, the Potency in experiment [6] was 6.74 µM (active); in experiment [7], 3.79 µM (active); in experiment [4] it was 5.78 µM (active) and 9.34 µM (active); in experiment [5], 2.58 µM (active) and 4.17 µM (active).

With `N#Cc1cc(NC(=O)Nc2nnc(-c3ccncc3)s2)ccc1-c1cn[nH]c1`, the Potency entry in experiment [1], in experiment [2], in experiment [4] and in experiment [5] was “inactive” throughout. Further, the outcome in experiment [3] was inactive.

`CCS(=O)(=O)Nc1ccc2[nH]c(O)c(C(=Nc3ccc(CN4CCCCC4)cc3)c3ccccc3)c2c1`: the Potency in experiment [1] was 2.62 µM (active); in experiment [4], 0.148 µM (active); in experiment [5], 0.0295 µM (active). Further, in experiment [2], the Potency result was “inactive”. Moreover, the result in experiment [3] was inactive.

`O=C(O)CCCCCC(=O)NN=C1CCCC1`: the Potency entry in experiment [1], in experiment [2], in experiment [4] and in experiment [5] was “inactive” throughout. For the same molecule, the result in experiment [3] was inactive.

Take `C[C@H](NC(=O)[C@@H](O)c1cc(F)cc(F)c1)C(=O)N[C@@H]1C(=O)N(C)c2ccccc2-c2ccccc21`: the Potency result in experiment [1], in experiment [2], in experiment [4] and in experiment [5] was “inactive” each time.
